# About 2,000 (36%) of roughly 5,500 compounds were called active. Roughly 18% stayed inconclusive and do not appear here. No stated cut-off is given here; in the data, active means normalized growth mostly below about 0.91 (no sharp cut-off); inconclusive means no clear call, values can overlap the other calls; inactive means mostly above about 0.92. This is one part of the list.
# Assay: chemical genetic growth profiling, strain panel (AID 1159580);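 further: tested at 20 µM; growth read once vehicle control cultures reached saturation at 30 °C; 1 = growth at the plate median or of vehicle wells; lower values mean less growth of the strain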
# Conditions: growth OD
smiles,measurement,setting,value
CCCCOC(=O)c1ccc(N)cc1,normalized growth,"S. cerevisiae deletion strains, locus YJR075W, strain HOC1, hits give low values",0.888 (inactive)
same,normalized growth,"S. cerevisiae deletion strains, locus YKL009W, strain mrt4, hits give low values",0.946 (inactive)
same,normalized growth,"S. cerevisiae deletion strains, locus YKL068W, hits give low values",0.962 (inactive)
same,normalized growth,"S. cerevisiae deletion strains, locus YKL085W, strain MDH1 (second series), hits give low values",0.961 (inactive)
same,normalized growth,"S. cerevisiae deletion strains, locus YKL085W, strain MDH1, hits give low values",0.961 (inactive)
same,normalized growth,"S. cerevisiae deletion strains, locus YKL160W, strain elf1, hits give low values",0.875 (active)
same,normalized growth,"S. cerevisiae deletion strains, locus YKL190W, strain CNB1, hits give low values",0.975 (inactive)
same,normalized growth,"S. cerevisiae deletion strains, locus YKR001C, strain vps1, hits give low values",0.693 (active)
same,normalized growth,"S. cerevisiae deletion strains, locus YKR026C, strain gcn3, hits give low values",0.91 (active)
same,normalized growth,"S. cerevisiae deletion strains, locus YKR091W, strain srl3, hits give low values",0.907 (active)
same,normalized growth,"S. cerevisiae deletion strains, locus YLL001W, strain dnm1, hits give low values",0.825 (active)
same,normalized growth,"S. cerevisiae deletion strains, locus YLL026W, hits give low values",0.888 (active)
same,normalized growth,"S. cerevisiae deletion strains, locus YLL041C, strain sdh2, hits give low values",0.899 (active)
same,normalized growth,"S. cerevisiae deletion strains, locus YLR027C, strain aat2, hits give low values",0.878 (active)
same,normalized growth,"S. cerevisiae deletion strains, locus YLR039C, strain RIC1, hits give low values",0.783 (inactive)
same,normalized growth,"S. cerevisiae deletion strains, locus YLR058C, strain SHM2, hits give low values",0.979 (inactive)
same,normalized growth,"S. cerevisiae deletion strains, locus YLR102C, strain apc9, hits give low values",0.955 (inactive)
same,normalized growth,"S. cerevisiae deletion strains, locus YLR113W, strain HOG1, hits give low values",0.954 (inactive)
same,normalized growth,"S. cerevisiae deletion strains, locus YLR221C, strain rsa3, hits give low values",0.841 (active)
same,normalized growth,"S. cerevisiae deletion strains, locus YLR258W, strain gsy2, hits give low values",0.873 (active)
same,normalized growth,"S. cerevisiae deletion strains, locus YLR262C, strain YPT6 (second series), hits give low values",0.433 (active)
same,normalized growth,"S. cerevisiae deletion strains, locus YLR262C, strain YPT6, hits give low values",0.775 (inactive)
same,normalized growth,"S. cerevisiae deletion strains, locus YLR268W, strain sec22, hits give low values",0.86 (active)
same,normalized growth,"S. cerevisiae deletion strains, locus YLR320W, strain mms22, hits give low values",0.635 (active)
same,normalized growth,"S. cerevisiae deletion strains, locus YLR330W, strain CHS5, hits give low values",0.947 (inactive)
same,normalized growth,"S. cerevisiae deletion strains, locus YLR342W, strain FKS1 (second series), hits give low values",0.661 (active)
same,normalized growth,"S. cerevisiae deletion strains, locus YLR342W, strain FKS1, hits give low values",0.605 (active)
same,normalized growth,"S. cerevisiae deletion strains, locus YLR357W, strain rsc2, hits give low values",0.942 (inactive)
same,normalized growth,"S. cerevisiae deletion strains, locus YLR370C, strain arc18, hits give low values",0.844 (active)
same,normalized growth,"S. cerevisiae deletion strains, locus YLR371W, strain rom2, hits give low values",0.886 (active)
same,normalized growth,"S. cerevisiae deletion strains, locus YLR384C, strain iki3, hits give low values",0.946 (inactive)
same,normalized growth,"S. cerevisiae deletion strains, locus YLR418C, strain cdc73, hits give low values",0.765 (active)
same,normalized growth,"S. cerevisiae deletion strains, locus YML016C, strain PPZ1, hits give low values",0.981 (inactive)
same,normalized growth,"S. cerevisiae deletion strains, locus YML032C, strain rad52, hits give low values",0.905 (active)
same,normalized growth,"S. cerevisiae deletion strains, locus YML120C, strain ndi1, hits give low values",0.897 (active)
same,normalized growth,"S. cerevisiae deletion strains, locus YML124C, strain tub3, hits give low values",0.939 (inactive)
same,normalized growth,"S. cerevisiae deletion strains, locus YMR058W, strain fet3, hits give low values",0.881 (active)
same,normalized growth,"S. cerevisiae deletion strains, locus YMR078C, strain ctf18, hits give low values",0.933 (inactive)
same,normalized growth,"S. cerevisiae deletion strains, locus YMR125W, strain sto1, hits give low values",0.871 (active)
same,normalized growth,"S. cerevisiae deletion strains, locus YMR129W, hits give low values",0.922 (active)
same,normalized growth,"S. cerevisiae deletion strains, locus YMR205C, strain PFK2, hits give low values",0.793 (active)
same,normalized growth,"S. cerevisiae deletion strains, locus YMR223W, strain ubp8, hits give low values",0.902 (active)
same,normalized growth,"S. cerevisiae deletion strains, locus YMR231W, strain pep5, hits give low values",0.931 (inactive)
same,normalized growth,"S. cerevisiae deletion strains, locus YMR263W, strain SAP30, hits give low values",0.93 (inactive)
same,normalized growth,"S. cerevisiae deletion strains, locus YMR307W, strain GAS1, hits give low values",0.319 (active)
same,normalized growth,"S. cerevisiae deletion strains, locus YNL067W, strain RPL9B, hits give low values",0.907 (inactive)
same,normalized growth,"S. cerevisiae deletion strains, locus YNL071W, strain lat1, hits give low values",0.653 (active)
same,normalized growth,"S. cerevisiae deletion strains, locus YNL128W, strain TEP1, hits give low values",0.989 (inactive)
same,normalized growth,"S. cerevisiae deletion strains, locus YNL153C, strain GIM3, hits give low values",0.939 (inactive)
same,normalized growth,"S. cerevisiae deletion strains, locus YNL183C, strain NPR1, hits give low values",0.934 (inactive)
same,normalized growth,"S. cerevisiae deletion strains, locus YNL209W, strain ssb2, hits give low values",0.927 (active)
same,normalized growth,"S. cerevisiae deletion strains, locus YNL233W, strain BNI4, hits give low values",0.86 (active)
same,normalized growth,"S. cerevisiae deletion strains, locus YNL248C, strain rpa49, hits give low values",0.904 (inactive)
same,normalized growth,"S. cerevisiae deletion strains, locus YNL250W, strain rad50, hits give low values",0.934 (inactive)
same,normalized growth,"S. cerevisiae deletion strains, locus YNL271C, strain bni1, hits give low values",0.938 (inactive)
same,normalized growth,"S. cerevisiae deletion strains, locus YNL298W, strain CLA4, hits give low values",0.939 (inactive)
same,normalized growth,"S. cerevisiae deletion strains, locus YNL307C, strain MCK1, hits give low values",0.868 (active)
same,normalized growth,"S. cerevisiae deletion strains, locus YNL322C, strain KRE1 (second series), hits give low values",0.91 (inactive)
same,normalized growth,"S. cerevisiae deletion strains, locus YNL322C, strain KRE1, hits give low values",0.987 (inactive)
same,normalized growth,"S. cerevisiae deletion strains, locus YNR049C, strain mso1, hits give low values",0.905 (active)
same,normalized growth,"S. cerevisiae deletion strains, locus YNR052C, strain pop2, hits give low values",0.949 (inactive)
same,normalized growth,"S. cerevisiae deletion strains, locus YOL006C, strain TOP1, hits give low values",0.64 (inactive)
same,normalized growth,"S. cerevisiae deletion strains, locus YOL012C, strain htz1",0.742 (inactive)
same,normalized growth,"S. cerevisiae deletion strains, locus YOL147C, strain pex11, hits give low values",0.937 (inactive)
same,normalized growth,"S. cerevisiae deletion strains, locus YOR001W, strain rrp6, hits give low values",0.853 (active)
same,normalized growth,"S. cerevisiae deletion strains, locus YOR061W, strain CKA2, hits give low values",0.986 (inactive)
same,normalized growth,"S. cerevisiae deletion strains, locus YOR069W, strain VPS5, hits give low values",0.987 (inactive)
same,normalized growth,"S. cerevisiae deletion strains, locus YOR070C, strain gyp1, hits give low values",0.9 (active)
same,normalized growth,"S. cerevisiae deletion strains, locus YOR080W, strain dia2, hits give low values",0.95 (inactive)
same,normalized growth,"S. cerevisiae deletion strains, locus YOR083W, strain WHI5, hits give low values",0.862 (active)
same,normalized growth,"S. cerevisiae deletion strains, locus YOR106W, strain vam3, hits give low values",0.771 (active)
same,normalized growth,"S. cerevisiae deletion strains, locus YOR136W, strain idh2, hits give low values",0.956 (inactive)
same,normalized growth,"S. cerevisiae deletion strains, locus YOR144C, strain elg1, hits give low values",0.961 (inactive)
same,normalized growth,"S. cerevisiae deletion strains, locus YOR184W, strain ser1, hits give low values",0.817 (active)
same,normalized growth,"S. cerevisiae deletion strains, locus YOR231W, strain MKK1, hits give low values",0.987 (inactive)
same,normalized growth,"S. cerevisiae deletion strains, locus YOR265W, strain rbl2, hits give low values",0.902 (active)
same,normalized growth,"S. cerevisiae deletion strains, locus YOR270C, strain vph1, hits give low values",0.489 (active)
same,normalized growth,"S. cerevisiae deletion strains, locus YOR290C, strain snf2, hits give low values",0.867 (inactive)
same,normalized growth,"S. cerevisiae deletion strains, locus YOR316C, strain cot1, hits give low values",0.955 (inactive)
same,normalized growth,"S. cerevisiae deletion strains, locus YPL051W, strain arl3, hits give low values",0.725 (active)
same,normalized growth,"S. cerevisiae deletion strains, locus YPL055C, strain LGE1, hits give low values",0.889 (inactive)
same,normalized growth,"S. cerevisiae deletion strains, locus YPL078C, strain atp4, hits give low values",0.795 (active)
same,normalized growth,"S. cerevisiae deletion strains, locus YPL106C, strain sse1, hits give low values",0.792 (active)
same,normalized growth,"S. cerevisiae deletion strains, locus YPL240C, strain hsp82, hits give low values",0.914 (active)
same,normalized growth,"S. cerevisiae deletion strains, locus YPL241C, strain CIN2, hits give low values",0.98 (inactive)
same,normalized growth,"S. cerevisiae deletion strains, locus YPL256C, strain CLN2, hits give low values",0.967 (inactive)
same,normalized growth,"S. cerevisiae deletion strains, locus YPR119W, strain clb2, hits give low values",0.949 (inactive)
same,normalized growth,"S. cerevisiae deletion strains, locus YPR141C, strain kar3, hits give low values",0.933 (inactive)
same,normalized growth,"S. cerevisiae deletion strains, locus YPR163C, strain tif3, hits give low values",0.946 (inactive)
same,normalized growth,"S. cerevisiae deletion strains, locus YPR167C, strain met16, hits give low values",0.96 (inactive)
same,normalized growth,"S. cerevisiae deletion strains, strain wtn01, hits give low values",0.871 (active)
same,normalized growth,"S. cerevisiae strains, strain wild type, hits give low values",0.949 (inactive)

# From PubChem BioAssay AID1159580 (chemical genetic matrix, 2015)
